Laboratory results: the supplement of paper PMC4840960
± gives the standard deviation of the averaged measurements.

What was measured:
[1] = test system: E18 rat cortical neuron-glia co-culture; assay: fiber score / MBP score (myelination specific beyond OL differentiation) (ratio); higher = more myelination-specific MBP alignment; conditions: treatment time: 8 days (DIV5-DIV13)
How it was run: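 The measure is the ratio of fiber score to MBP score, where fiber score is continuous MBP fiber length per Olig2+ nucleus and MBP score is thresholded MBP area × intensity per Olig2+ nucleus. Primary E18 rat cortical co-cultures received library compounds at 1 or 5 µM in myelination medium from DIV5 to DIV13, then were fixed in 4 % paraformaldehyde and stained for MBP, Olig2 and DAPI before analysis of four 10X fields per well in duplicate wells.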

[2] = test system: E18 rat cortical neuron-glia co-culture; assay: myelination (MBP fiber length per Olig2+ nucleus), % of 1 µM DAPT response (DMSO = 0) (% of DAPT); higher = more myelination, active = 50 or more; conditions: treatment time: 8 days (DIV5-DIV13)
How it was run: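 The myelination value was the continuous straight MBP fiber length per Olig2+ nucleus, scaled between 0.1 % DMSO (0) and a 1 µM positive control (100). It was measured in primary E18 rat cortical co-cultures treated with library compounds at 1 or 5 µM in myelination medium from DIV5 through DIV13. Cells were fixed in 4 % paraformaldehyde and stained for MBP, Olig2 and DAPI, and four 10X fields per well were imaged in duplicate wells.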

Row | Structure (SMILES) | fiber score / MBP score ([1]; 1 µM) | fiber score / MBP score ([1]; 5 µM) | myelination ([2]; 1 µM) | myelination ([2]; 5 µM)
1 | CNCC(O)c1ccc(O)cc1 (stereo not drawn) [Synephrine] | 0.822 | 0.702 | -6.47 (inactive) | -10.5 (inactive)
2 | C[C@]12CC[C@H](O)CC1=CC[C@@H]1[C@@H]2CC[C@@]2(C)[C@H]1CC[C@]2(C)O [Methandriol] | 0.712 | 0.961 | -15.9 (inactive) | -4.34 (inactive)
3 | CCOC(=O)c1cncn1[C@H](C)c1ccccc1 [Etomidate] | 0.772 ± 0.06 | 0.987 ± 0.1 | -14.6 (inactive) | 6.64 (inactive)
4 | NCCc1ccccn1 [2-(2-aminoethyl)pyridine] | 0.847 | 0.699 | -7.37 (inactive) | -9.08 (inactive)
5 | CC(NC(C)(C)C)C(=O)c1cccc(Cl)c1 (stereo not drawn) [Bupropion] | 0.583 ± 0.43 | 0.467 ± 0.35 | -29.5 (inactive) | -31.8 (inactive)
6 | CC(C)c1cccc(C(C)C)c1O [Propofol] | 0.782 | 0.895 | -3.16 (inactive) | -2.27 (inactive)
7 | CCC(C(N)=O)N1CCCC1=O (stereo not drawn) [Etiracetam] | 0.904 | 0.739 | -28.6 (inactive) | -27.5 (inactive)
8 | COc1cccc(C2(O)CCCCC2CN(C)C)c1 (stereo not drawn) [Tramadol] | 0.793 | 0.749 | -12.4 (inactive) | -7.33 (inactive)
9 | CCCC(C)(COC(N)=O)COC(=O)NC(C)C (stereo not drawn) [Carisoprodol] | 0.713 | 0.796 | -13 (inactive) | -11.9 (inactive)
10 | CC[C@]1(O)CC[C@H]2[C@@H]3CCC4=CCCC[C@@H]4[C@H]3CC[C@@]21C [Ethylestrenol] | 0.661 | 1.72 | -13.8 (inactive) | 204 (active)
11 | COc1cc2c(cc1OC)[C@@]13CCN4CC5=CCO[C@H]6CC(=O)N2[C@H]1[C@H]6[C@H]5C[C@H]43 [Brucine] | 0.957 | 0.692 | -6.05 (inactive) | -15.7 (inactive)
12 | CCC1(c2ccc(N)cc2)CCC(=O)NC1=O (stereo not drawn) [Aminoglutethimide] | 0.845 | 0.779 | -5.42 (inactive) | -5.16 (inactive)
13 | NC(=O)C[S+]([O-])C(c1ccccc1)c1ccccc1 (stereo not drawn) [Modafinil] | 0.88 | 0.861 | -9.51 (inactive) | -26.7 (inactive)
14 | CNC(=O)Oc1ccc2c(c1)[C@]1(C)CCN(C)[C@@H]1N2C [Physostigmine] | 0.593 | 0.703 | -13.2 (inactive) | -9.34 (inactive)
15 | CCCN1C[C@H](CSC)C[C@@H]2c3cccc4[nH]cc(c34)C[C@H]21 [Pergolide] | 0.689 | 0.278 | -19.3 (inactive) | -24.9 (inactive)
16 | CCOC(=O)C1(c2ccccc2)CCN(CCC(C#N)(c2ccccc2)c2ccccc2)CC1 [Diphenoxylate] | 0.738 | 0.867 | -12.3 (inactive) | 11.5 (inactive)
17 | O=C(O)C(Cl)Cl [Dichloroacetic Acid] | 0.765 | 0.882 | -10.2 (inactive) | -7.43 (inactive)
18 | Oc1ccc2c3c1O[C@H]1[C@@H](O)CC[C@@]4(O)[C@@H](C2)N(CC2CCC2)CC[C@]314 [Nalbufina] | 0.796 | 0.955 | -19 (inactive) | -7.9 (inactive)
19 | Oc1cc2c(cc1O)[C@H]1c3ccccc3CN[C@@H]1CC2 (racemic) [Dihydrexidine] | 1.05 | 3.38 | -4.93 (inactive) | -20.9 (inactive)
20 | N=C(NCc1ccc(Cl)cc1)SCCCc1c[nH]cn1 [Clobenpropit] | 0.723 | 0.822 | -13 (inactive) | 3.66 (inactive)
21 | COc1cc([C@@H]2c3cc4c(cc3[C@H](O)[C@H]3COC(=O)[C@H]23)OCO4)cc(OC)c1OC [Podophyllotoxin] | 0.393 | 0.31 | -13.9 (inactive) | -15.8 (inactive)
22 | CN1CC[C@]23CCCC[C@H]2[C@H]1Cc1ccc(O)cc13 [Levorphanol] | 0.869 | 0.735 | -27.6 (inactive) | -51.1 (inactive)
23 | C=C1C[C@@H]2[C@H](CC[C@]3(C)C(=O)CC[C@@H]23)[C@@]2(C)C=CC(=O)C=C12 [Exemestane] | 0.805 | 0.86 | -11.3 (inactive) | -11.8 (inactive)
24 | CN(C)C(=O)Oc1ccc[n+](C)c1 [Pyridostigmine Bromide] | 0.691 | 0.895 | -14.3 (inactive) | -8.88 (inactive)
25 | C[C@]12C/C(=C/O)C(=O)C[C@@H]1CC[C@@H]1[C@@H]2CC[C@@]2(C)[C@H]1CC[C@]2(C)O [Oxymetholone] | 0.813 | 0.965 | -11.9 (inactive) | -8.04 (inactive)
26 | Cc1ccc(-c2nc3ccc(C)cn3c2CC(=O)N(C)C)cc1 [Zolpidem] | 0.967 | 0.776 | -6.37 (inactive) | -13.3 (inactive)
27 | C[C@]12CCC(=O)C[C@@H]1CC[C@@H]1[C@@H]2CC[C@@]2(C)[C@H]1CC[C@]2(C)O [Mestanolone] | 0.746 | 0.854 | -21.8 (inactive) | -14.6 (inactive)
